# The list is not random: actives were taken first. Their share in the collection is about 4.6%.
# D1 antagonist: blocks dopamine activation of the human D1 receptor | activity change, negative = inhibition, % at 10 µM | P21728 | HEK293 TREx D1 cells, calcium flux, dopamine EC80; active compounds read low | 360,000 compounds, 3.2% hits; in the data active = activity change below about -30%; note: % is set by controls: 0 for no effect and ±100 for the full control effect
#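 Allosteric or orthosteric antagonism assessed as attenuation of the calcium response to EC80 dopamine, added 180 s after compound, in induced HEK293 Trex D1 cells loaded with no-wash calcium dye.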
# TRHR PAM: allosteric enhancers of human TRH receptor. TRHR cells, fluo-8 calcium fluorescence, EC20 TRH enhancement. enhancement, % at 2 µM. 360,000 compounds, 0.66% hits. P34981; in the data active = enhancement above about 30%; note: 0% is about no effect
# Target sequence (P34981 whole entry, looked up): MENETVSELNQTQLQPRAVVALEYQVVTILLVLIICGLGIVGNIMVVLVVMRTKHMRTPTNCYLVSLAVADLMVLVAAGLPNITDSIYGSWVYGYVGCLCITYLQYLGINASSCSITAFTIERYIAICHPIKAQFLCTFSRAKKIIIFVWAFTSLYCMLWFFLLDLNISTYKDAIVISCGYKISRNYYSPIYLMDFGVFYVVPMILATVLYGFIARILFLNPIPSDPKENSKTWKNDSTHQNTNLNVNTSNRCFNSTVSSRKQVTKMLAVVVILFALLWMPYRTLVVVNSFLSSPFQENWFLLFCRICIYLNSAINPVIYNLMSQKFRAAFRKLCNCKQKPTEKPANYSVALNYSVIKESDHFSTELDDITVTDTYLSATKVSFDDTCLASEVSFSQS
#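 Enhancer read-out: after compound pinning and an initial kinetic agonist-mode read, an EC20 of TRH (10 nM final) was injected and fluo-8 calcium signal (Ex 480/Em 530) followed at 1 s/cycle for 100 cycles in TRHR-expressing cells.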
# TRHR ag: TRH receptor (human) agonism | P34981 | TRHR cells, calcium flux fluo-8, FDSS agonist mode | activation, % at 2 µM | 360,000 compounds, 0.18% hits; note: 0% is about no effect
#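 In this calcium-flux screen, cells bearing human TRHR are dye-loaded with fluo-8, baselined for 10 cycles, then exposed to library compounds; positive kinetic calcium responses during the agonist phase mark hits, with TRH as control.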
# D1 agonist: agonists of human D1 dopamine receptor. P21728. HEK293 T-REx D1 cells, calcium flux, agonist mode. activation, % at 2 µM. 360,000 compounds, 1% hits. AID 504660; note: 0% is about no effect
#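 Agonism was scored from calcium flux recorded over 180 s (1 read/s) after pintool compound addition, following a 10-cycle baseline. Cells were inducible force-coupled HEK293 TREx D1, plated overnight at 30 C and loaded with no-wash calcium dye.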
# D1 potentiator: human D1 dopamine receptor positive modulation. HEK293 TREx D1 cells, calcium flux, dopamine EC20 potentiation. potentiation, % at 10 µM. AID 504651. 360,000 compounds, 0.036% hits; in the data active = potentiation above about 30%; note: 0% is about no effect
# Numbers without * were called inactive; / = no result given; ! = repeats disagree. Cut-off read from the data, not from the text of the source, unless noted: active = activation above about 30%; inactive = the rest.
SMILES,D1 antagonist,TRHR PAM,TRHR ag,D1 agonist,D1 potentiator
O=c1c2c([nH]n1-c1ccccc1)CCCC2,-1,4,0,1,4
CC(C)OC(=O)C(NC(=O)c1ccccc1)=C1CCCCC1,-38*,-5,-1,4,-2
COc1ccc(C(=O)NCCN2C(=O)S/C(=C\c3cccnc3)C2=O)c(OC)c1OC,16,6,0,2,-3
Cc1ccc(NC(=O)c2sc(-n3nc(C)c(Cc4ccc5c(c4)OCO5)c3C)nc2C)cc1Cl,-11,9,0,2,0
COc1ccc(NC(=O)C2CCCN(S(=O)(=O)c3c(C)[nH]c(=O)[nH]c3=O)C2)cc1 (stereo unspecified),-31*!,-4,1,0,-4
Cc1ccc(S(=O)(=O)Nc2nc3ccccc3nc2Nc2cccc(S(=O)(=O)N3CCCC3)c2)cc1,-39*,-11,5,7,-8
CCCCCCCCCCCCCCCC[n+]1cccc(C(=O)N(CC)CC)c1,-21,2,0,279*,15
CCOC(=O)c1sc(N(Cc2ccccc2)C(=O)CCl)nc1C,-1,-2,0,8,-4
NCCC(=O)N1c2ccccc2Sc2ccc(Cl)cc21,2,-33,50*,59*,-2
CCOc1ccc(C(=O)NC2CC3CCCC(C2)N3Cc2ccccc2)cc1 (stereo unspecified),-16,21,0,5,-14
CC(Sc1nccn1C)C(=O)Nc1ccc(C(N)=O)cc1 (stereo unspecified),27,31*,0,3,-5
COc1cc(C(=O)Nc2ccc(S(=O)(=O)Nc3cc(C)on3)cc2)cc(OC)c1OC,-79*,9,0,0,-2
COc1ccc(C(=O)c2c(N)c(-c3nc(-c4ccc(OC)cc4)cs3)c3ccccn23)cc1,8,1,1,3,-2
COC(=O)C1CCN(c2nc3ccccc3nc2C(C#N)C(=O)NCCc2ccccc2)CC1 (stereo unspecified),-35*,4,1,2,-1
CCCCCCC(=O)N1C/C=C\C(c2ccc(OC)cc2)N(Cc2ccc(F)cc2)C(=O)[C@H]1Cc1ccccc1 (stereo partly specified),-35*,-8,2,13,-2
COc1ccc(Nc2c(-c3ccc(OC)cc3)nc3cnccn23)cc1,4,34*,-1,-1,-3
CC(CNc1nc2ccccc2c2nc(-c3ccccc3)nn12)c1ccccc1 (stereo unspecified),-5,2,0,3,-3
Cc1ccc(C(=O)NCCOc2cccc(C)c2)cc1,-4,-3,-1,1,5
O=c1[nH][nH]c(-c2ccccc2)c1C=Nc1cccc(Cl)c1,-34*,2,0,0,-10
COc1ccc(NC2=CC(=O)CC(c3ccccc3)C2)c(OC)c1 (stereo unspecified),24,2,0,1,-5
CCC(=O)N(CCC1(C(C)C)CCOC(C)(C)C1)C(C)c1cccs1 (stereo unspecified),0,-8,0,0,5
COc1ccc(F)c(CN2CCC(CO)(Cc3cccc(C(F)(F)F)c3)CC2)c1,5,-3,2,7,-1
CCN(CC)C(=O)C(C(=O)c1cccc([N+](=O)[O-])c1)n1cc(Cl)ccc1=O (stereo unspecified),-37*,-5,0,1,-2
COc1ccc(C2c3c(oc4cc(C)cc(C)c4c3=O)C(=O)N2Cc2ccco2)cc1OC (stereo unspecified),5,-3,0,0,-1
O=C(O)c1ccc(CSc2nnnn2-c2ccc(F)cc2)cc1,-31*,1,0,0,-9
SMILES,D1 antagonist,TRHR PAM,TRHR ag,D1 agonist,D1 potentiator
CCOCCCNC(=O)C1CCN(C(=O)c2cc3sccc3n2C)CC1,-84*,4,0,-1,-6
COc1ccc(CCNC(=O)c2ccc(Cn3c(=O)c4ccccc4n(CC(=O)C(C)(C)C)c3=O)cc2)cc1OC,5,-1,0,5,0
Cc1ccc(CNC(=O)c2cccc(-n3cnnn3)c2)cc1,15,30*,0,0,-1
COc1cccc(OCc2nnc(-c3cccs3)o2)c1,-32*,11,0,2,2
COc1ccc(NC(=O)Cn2c(=O)nc(-c3ccccc3)c3ccccc32)cc1OC,-17,1,0,-1,0
COc1ccc(OCC(=O)NCc2ccc3c(c2)CCN3C(=O)c2ccc(F)cc2)cc1,-2,0,0,5,2
COc1ccc(CCNC(=O)CCc2cn(Cc3ccc(F)cc3)c3ccccc23)cc1OC,-13,10,-1,9,-4
COc1cccc(/C=N/NC(=O)CNC(=O)c2ccncc2)c1O,-41*,14,1,2,0
COc1ccc(CN2C(=O)C(C)Oc3ccccc32)cc1 (stereo unspecified),-35*,-6,-1,13,6
COc1cccc(N2C(=O)CC(Nc3ccc(N4CCOCC4)cc3)C2=O)c1 (stereo unspecified),-17,-6,0,1,-6
CC(C)C(NC(=O)OCc1ccccc1)C(=O)NC(Cc1ccc(O)cc1)C(=O)O (stereo unspecified),0,-1,0,4,6
Cc1cccc(N2CCN(C(=O)c3cccc(-n4c(C)nc5cccnc54)c3)CC2)c1C,0,5,-1,2,-2
Cc1nn(CCCC(=O)Nc2cc(Oc3ccc(F)cc3)cc([N+](=O)[O-])c2)c(C)c1[N+](=O)[O-],-36*,1,1,9,-3
N=c1c2c(-c3ccccc3)c(-c3ccccc3)n(Cc3ccco3)c2ncn1CCCO,0,5,-1,45*,2
C=CC[C@H]1CC(C)=C[C@H](CC=C)N1C(=O)c1cc(COc2ccccc2SC)on1,-13,-2,2,40*,3
CSc1ncccc1C(=O)NCC(c1cccs1)N1CCOCC1 (stereo unspecified),-80*,2,0,3,-3
CN1CCc2c(sc3c2c(=O)n(-c2ccc(Cl)cc2)c2nncn32)C1,-60*,-1,1,0,-7
CCOc1ccc(Sc2cc(C(=O)NCc3ccccc3Cl)c3ccccc3n2)cc1,-36*,11,1,4,-2
Cc1ccc(NC2=NCC(=O)N2CCc2ccccc2)cc1C,-15,1,0,12,-1
CC(C)(C)C(=O)Nc1cccc(S(=O)(=O)NC2=NCCC2)c1,1,0,0,0,3
Cc1ccc(OCCSc2nc(-c3ccccc3C)nc3cc(=O)[nH]n23)cc1Cl,-62*,3,-1,26,-6
Cc1ccc(OCC(=O)Nc2nc(-c3ccc(Br)cc3)ns2)cc1,-16,-6,0,8,-1
Cc1cccc(N(C)C(=O)Cc2c(C(=O)O)[nH]c3ccccc23)c1,6,12,-1,1,2
CCOC(=O)Cn1nnc(-c2cc(OC)c(OC)c(OC)c2)n1,-20,-4,0,5,-2

# Screens deposited in PubChem BioAssay by National Center for Advancing Translational Sciences (NCATS).
